Source: PubChem
Only some compounds are listed: those with a hit (about 7% of all), similar ones and a draw of the others.
IL1B secr inh: inhibitors of inflammasome signaling (IL-1 beta secretion) | THP-1 LPS/ATP IL-1B secretion, AlphaLISA, 16 h; stronger effect = lower value | 360,000 tested, 4.7% active | activity change, % at 57.5 µM; in the data active = activity change below about -50%; inconclusive = mostly about -30% to -49%
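THP-1 cells pretreated 1 hr with compounds (up to 57.5 uM final), then stimulated with LPS (250 ng/mL final) plus ATP (1.25 mM final); secreted IL-1B measured by AlphaLISA after 16 hr, decreased signal indicating inhibition.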
D3 ag: agonists of human D3 dopamine receptor | D3R DiscoveRx beta-arrestin cells, luminescence, 90 min | max activation, % | P35462 | 410,000 tested, 0.58% active; in the data active = max activation above about 30%
Target sequence (P35462 whole entry, looked up): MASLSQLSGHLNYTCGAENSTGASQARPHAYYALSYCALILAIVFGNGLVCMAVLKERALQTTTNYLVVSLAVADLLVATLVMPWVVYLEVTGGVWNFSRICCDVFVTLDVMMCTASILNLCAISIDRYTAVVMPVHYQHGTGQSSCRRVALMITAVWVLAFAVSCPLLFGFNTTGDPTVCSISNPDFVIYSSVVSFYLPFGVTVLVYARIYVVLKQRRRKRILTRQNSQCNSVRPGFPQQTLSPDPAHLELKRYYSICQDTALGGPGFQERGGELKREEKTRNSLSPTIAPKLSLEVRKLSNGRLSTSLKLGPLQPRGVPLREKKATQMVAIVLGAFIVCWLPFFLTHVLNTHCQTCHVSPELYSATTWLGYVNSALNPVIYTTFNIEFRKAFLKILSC
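Agonist mode: compounds and dopamine controls were applied to plated cells for 90 min at 37 degrees C after an overnight attachment at 1500 cells/well. Luminescent read-out followed 30 - 60 minutes at room temperature with DiscoveRx detection reagent.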
ATXN2 expr inh: inhibitors of ATXN2 expression; AID 1745845; Potency, µM (doses to about 57 µM), most hits filed as inhibitors; 360,000 tested, 0.72% active; HEK-293 ATXN2-luciferase reporter, luminescence, 24 h; also: nearly all actives have a fitted effect of over 55% in size
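qHTS (up to 57 uM final) was run with 24 h compound exposure of reporter cells at 37 °C. Each well was multiplexed: SteadyGlo luminescence measured ATXN2-luciferase expression after a fluorogenic Gly-Phe-AFC viability readout (25 uM final).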
Integrin act MD: integrin-mediated muscular dystrophy alleviation activation; Potency, µM (doses to about 38.3 µM), hits mostly activators; alpha7betagal myoblasts, beta-gal FDG fluorescence, 48 h; AID 624291; 350,000 tested, 0.064% active; also: nearly all actives have a fitted effect of over 60% in size
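alpha7betagal+/- myoblasts (passage 13, 250/well) treated 48 h at 37C with compounds at 1:260 dilution of DMSO stock. Lysed, then beta-galactosidase activity read as FDG fluorescence (ex 480/em 540) after 30 min, with pre-read for autofluorescence.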
D3 antag: blocks the human D3 dopamine receptor; P35462; max response, negative = inhibition, %; 360,000 tested, 2.5% active; AID 652054; D3R cells, DiscoveRx beta-arrestin luminescence, antagonist mode; stronger effect = lower value; in the data active = max response below about -50%; inconclusive = no clear call, values can overlap the other calls
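Cells expressing the human receptor were seeded at 1500 cells/well, incubated overnight at 37 degrees C in 5% CO2, then exposed to library compounds with dopamine controls for 90 minutes at 37 degrees C before luminescent detection.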
ATXN viability: reduces viability in counter-screen for ATXN expression inhibitors. S2 cells (HEK-293 line with an ATXN2-luciferase reporter) viability, CellTiter-Fluor protease fluorescence, 24 h. Potency, µM (highest dose often 56.7 µM), actives largely listed as cytotoxic. 400,000 tested, 0.49% active. AID 651635; also: nearly all actives have a fitted effect of over 40% in size
Numbers stand for hits; . = inactive; ? = inconclusive; / = no result given; ! = a repeat was not active; [ ] = dose if it differs, or a comment. Unless noted, calls follow the shape of the dose curve; as a rule, active = well fitted curve in the direction sought with a large enough effect; inconclusive = small, poorly fitted or top-dose-only effect, or another doubt; inactive = no such curve, though single readings can be large; an effect the other way counts as inactive or inconclusive.

SMILES	IL1B secr inh	D3 ag	ATXN2 expr inh	Integrin act MD	D3 antag	ATXN viability
NS(=O)(=O)c1ccc(Sc2nc3ccccc3s2)c([N+](=O)[O-])c1	-99	.	?	.	.	.
O=C(Cc1c(Sc2ccccc2)c2ccccc2n1Cc1ccccc1)NCCO	?	.	?	.	-73	?
Fc1ccc(Nc2cncc(-c3ccsc3)c2)cc1Cl	.	.	.	/	-52	?
OC1CN=C2CCCc3c2n(c2ccc(Cl)cc32)C1 (centres undefined)	?	.	.	.	-77	.
CCOc1ccccc1OCC1CNCCO1 (centres undefined)	/	/	.	/	/	.
OCCCc1nc2n(n1)C(c1ccccc1Cl)C=C(c1cccs1)N2 (centres undefined)	.	.	.	.[7.66 µM]	.	/
COCCCNC(=O)CC(NS(=O)(=O)c1ccc(C)cc1)c1ccco1 (centres undefined)	.	.	.	.	-58	.
Clc1ccc(C(c2cccs2)N2CCNCC2)cc1 (centres undefined)	-50	.	/	.	.	.
CN(NS(C)(=O)=O)c1ncc(C(F)(F)F)cc1Cl	.	.	.	.	.	.
CNC(=O)c1[nH]cnc1C(=O)N[C@@H](C)C(=O)OCc1ccccc1	.	35	.	.	.	.
O=C(N/N=C/c1ccc(-c2ccc(Cl)c(C(=O)O)c2)o1)c1cc2c(ccc3ccccc32)o1	.	.	.	.	.	.
O=S(=O)(c1ccc(Br)cc1)N1CCCN(Cc2cccc(F)c2)CC1	-55.6	.	.	.	.	.
Cc1c(F)cccc1NC(=O)CCCCCC1NC(=O)NC1C (centres undefined)	-97	.	.	.	.	.
CS(=O)(=O)N(Cc1ccc(Cl)cc1)c1ccc(C(=O)N2CCN(c3ccccc3)CC2)cc1	-51	.	.	.	.	?
Cc1cccnc1C(c1ccc(F)cc1)N(C)C(=O)C1CCN(CCCOc2ccc(F)cc2)CC1 (centres undefined)	?	.	.	/	-94	?
CC(=O)N1CCC(C(=O)c2ccc(Cl)cc2)CC1	.	.	.	.	.	.
Cc1ccc(CNc2ncnc(N)c2[N+](=O)[O-])cc1	.	.	.	10µM	.	.
CC(C)n1c(N2CCN(C(=O)N3CCCCC3)CC2)nc2ccccc21	.	.	.	.	.	.
Cc1nc(SCC(=O)N2CCNC2=O)c2ccccc2n1	-95.6	.	.	.	.	.
COc1ccc(C2C(C(=O)c3ccc(C)o3)=C(O)C(=O)N2c2cc(C)on2)cc1OC (centres undefined)	.	.	.	.	.	.
Cc1ccc(C2CC(c3ccccc3)=NN2C(=O)CSc2nnc(-c3ccc(Cl)cc3)o2)o1 (centres undefined)	.	.	.	.	.	.
CC(O)(c1cccc(F)c1)c1nc(-c2cccc(C(F)(F)F)c2)cs1 (centres undefined)	.	.	?	/	-53.1	?
CCn1c(SCC(=O)N=Nc2c(O)[nH]c3ccccc23)nc2ccccc21	.	.	.	.	.	.
COc1ccccc1OCCn1cc(/C=N/n2cnnc2)c2ccccc21	.	.	.	.	.	.
O=C(Cc1ccc(NC(=O)C2CCN(C(=O)C3CCC3)CC2)cc1)Nc1cccc(C(=O)N2CCCCC2)c1	.	.	.	.	.	.
SMILES	IL1B secr inh	D3 ag	ATXN2 expr inh	Integrin act MD	D3 antag	ATXN viability
Cc1cccc(/C=C/c2nc3ccccc3c(=O)n2Cc2ccccc2)c1	-70	.	.[11.3 µM]	.	.	.
CCCCn1c(=N)n(CC(O)COc2cccc(C)c2)c2ccccc21 (centres undefined)	-94	.	?	.[7.66 µM]	.	?
Nc1n[nH]c(N)c1N=Nc1ccc2c(c1)OCO2	?	.	/	.	.	?
Nc1ccc(S(=O)(=O)NCC(=O)OCCOc2ccccc2)cc1[N+](=O)[O-]	-92.9	.	.	.	.	.
C=CC[C@@H](CC(=O)N[C@@H](CO)Cc1ccccc1)C(=O)N[C@H](COC(=O)[C@H](CC=C)CC(=O)OC(C)(C)C)Cc1c[nH]c2ccccc12	.	.	?	.	.	/
COc1cc(OC)cc(C2=Cc3ccccc3C(CC(C)=O)N2c2ccc(C#CC3(N)CCCCC3)cc2)c1 (centres undefined)	.	.	?	/	.	28µM
O=C(C1=C(O)C(=O)N(c2ncccn2)C1c1ccc(Cl)c(Cl)c1)c1ccco1 (centres undefined)	.	.	.	.	.	.
